Measured values as given in PubChem BioAssay (NCATS).
Where “and” joins values, the source holds several entries; their conditions need not be identical. Equal entries are not always repeated. Results filed as inconclusive are left out. Calls of active or inactive are those of the source. Unless noted, the call rests on the fitted dose curve; in most records, active means well fitted curve in the direction sought with a large enough effect; inconclusive means small, poorly fitted or top-dose-only effect, or another doubt; inactive means no such curve, though single readings can be large; an effect the other way counts as inactive or inconclusive.

Tests used:
[1] = molecular target: Cytochrome P450 3A4 (Homo sapiens) (UniProt P08684); experiment: qHTS Assay for Inhibitors and Substrates of Cytochrome P450 3A4 (AID 884); further: on the % scale 0 is the no-effect control and ±100 the full control effect; nearly all actives have a fitted effect of over 50% in size
Chain of Cytochrome P450 3A4 (Homo sapiens) (P08684 whole entry, looked up): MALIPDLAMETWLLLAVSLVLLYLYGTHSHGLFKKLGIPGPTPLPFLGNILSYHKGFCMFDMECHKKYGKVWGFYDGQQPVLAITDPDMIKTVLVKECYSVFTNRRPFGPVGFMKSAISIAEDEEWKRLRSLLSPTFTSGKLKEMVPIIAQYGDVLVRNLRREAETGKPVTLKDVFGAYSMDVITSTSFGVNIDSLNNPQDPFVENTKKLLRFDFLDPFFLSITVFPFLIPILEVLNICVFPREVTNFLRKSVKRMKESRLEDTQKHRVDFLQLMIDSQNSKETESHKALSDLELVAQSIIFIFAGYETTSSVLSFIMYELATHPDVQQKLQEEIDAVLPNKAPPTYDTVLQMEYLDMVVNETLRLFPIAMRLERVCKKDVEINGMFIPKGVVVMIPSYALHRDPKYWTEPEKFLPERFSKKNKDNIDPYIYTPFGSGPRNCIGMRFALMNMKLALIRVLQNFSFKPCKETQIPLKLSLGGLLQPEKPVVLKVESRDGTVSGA
Outline: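 Luminescent readout of luciferin produced by CYP3A4 (20 nM) dealkylation of Luciferin-PPXE, 25 uM (its KM). NADPH-driven reaction ran 60 min at RT after 10 min compound preincubation; data scaled to 57 uM ketoconazole as 100% inhibition.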

[2] = Confirmation and Secondary Assay for Modulators of Hemoglobin Beta Chain Splicing at IVS2 654 locus (AID 910);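 further: HeLa cells stably carrying EGFP split by mutant beta-globin IVS2-654 intron; per-well total GFP intensity by laser scanning cytometry after 2-day treatment; % of control where 0% means no effect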
Outline: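 Readout: per-well total peak green fluorescence (488 nm ex, 500–520 nm em) from objects 5–250 µm, reflecting correct splicing of an EGFP-654 reporter. Compounds were applied for 2 days at 37 °C to overnight-plated HeLa EGFP-654 cells; controls were DMSO and 500 nM IVS2-654 PNA.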

[3] = molecular target: Cytochrome P450 2C9 (Homo sapiens) (UniProt P11712); experiment: qHTS Assay for Inhibitors and Substrates of Cytochrome P450 2C9 (AID 883); further: on the % scale 0 is the no-effect control and ±100 the full control effect; nearly all actives have a fitted effect of over 60% in size
Chain of Cytochrome P450 2C9 (Homo sapiens) (P11712 whole entry, looked up): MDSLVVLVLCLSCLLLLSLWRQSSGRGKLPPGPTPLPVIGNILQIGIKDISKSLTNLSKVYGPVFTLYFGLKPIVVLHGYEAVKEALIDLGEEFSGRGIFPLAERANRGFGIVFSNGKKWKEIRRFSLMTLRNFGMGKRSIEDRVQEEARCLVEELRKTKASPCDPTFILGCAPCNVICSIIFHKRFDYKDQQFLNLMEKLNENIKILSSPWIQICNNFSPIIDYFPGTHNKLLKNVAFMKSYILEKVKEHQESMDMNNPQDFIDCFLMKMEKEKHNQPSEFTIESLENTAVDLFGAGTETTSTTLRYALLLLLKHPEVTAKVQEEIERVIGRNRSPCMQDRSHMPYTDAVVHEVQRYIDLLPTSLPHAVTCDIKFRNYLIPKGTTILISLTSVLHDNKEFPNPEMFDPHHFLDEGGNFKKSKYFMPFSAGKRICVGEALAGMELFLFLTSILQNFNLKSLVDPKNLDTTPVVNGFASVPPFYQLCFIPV
Outline: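 Luminescent read-out of deoxyluciferin hydroxylation, normalized to 57uM sulphaphenazole (AC100). Reaction: 10nM enzyme, 100uM Luciferin-H (equal to KM), 25mM KPO4, 10 min compound preincubation, then 60 min with NADPH regeneration, both at 37C.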

[4] = Cellular Toxicity (caspase-3) SHSY5Y (AID 657); further: potency means the concentration at half of the fitted maximal effect
Outline: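 SH-SY5Y human neuroblastoma cells (1500/well) were treated with compounds for 16 h at 37 °C, then Caspase-Glo 3/7 luminescence was read after 1 h at room temperature. Data normalized to DMSO and 10 uM staurosporine; AC50 from Hill fits.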

[5] = Cellular Toxicity (caspase-3) BJ (AID 658); conditions: Potency: caspase-3 activation; further: potency means the concentration at half of the fitted maximal effect;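 on caspase-3 activation: 0% = DMSO basal and 100% = 10 µM staurosporine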
Outline: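 Caspase-Glo 3/7 luminescence, read 1 hr after reagent at room temperature, in normal BJ fibroblasts exposed 16 hours at 37 °C. AC50 values from Hill-equation concentration-response, scaled between DMSO basal and 10 uM staurosporine as 100%.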

[6] = Cellular Toxicity (caspase-3) MRC-5 (AID 659); conditions: Potency: caspase-3 activation; further: potency means the concentration at half of the fitted maximal effect;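 on caspase-3 activation: 0% = DMSO basal and 100% = 10 µM staurosporine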
Outline: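 Luminescent Caspase-Glo 3/7 read-out (1 h, room temperature) after a 16 h, 37 °C compound exposure of MRC-5 lung fibroblasts at 1500 cells/well. Concentration-response AC50 from Hill equation; 0% DMSO, 100% 10 uM staurosporine.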

[7] = Cellular Toxicity (caspase-3) Mesangial (AID 660); conditions: Potency: caspase-3 activation;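 further: combined caspase 3 and 7 activity read by Caspase-Glo luminescence; cells exposed to compound for 16 h before the caspase read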; further: potency means the concentration at half of the fitted maximal effect
Outline: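 AC50 values come from Hill-equation fits of caspase 3/7 activation, measured as Caspase-Glo luminescence in human glomerular mesangial cells exposed to compound for 16 h at 37 °C; 100% set by 100 uM tamoxifen.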

[8] = Cellular Toxicity (caspase-3) SK-N-SH (AID 661); further: potency means the concentration at half of the fitted maximal effect;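 on caspase-3 activation: 0% = DMSO basal and 100% = 10 µM staurosporine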
Outline: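 Apoptosis readout in SK-N-SH neuroblastoma: Caspase-Glo 3/7 luminescence following 16 hr treatment in complete culture medium. Normalization used DMSO and 10 uM staurosporine controls.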

[9] = Cellular Toxicity (caspase-3) H-4-II-E (AID 663); conditions: H-4-II-E rat hepatoma, scaled: DMSO 0%, 100 µM tamoxifen 100%; at 92.2 µM (top of the series);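 further: cells exposed to compound for 16 hr before readout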
Outline: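 Caspase 3/7 activation measured by luminescent aminoluciferin substrate cleavage after 16 hr compound treatment of H-4-II-E cells in complete medium. Increase normalized between DMSO (basal) and 100 uM tamoxifen (100%); Hill-equation AC50 from concentration-response.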

[10] = Cellular Toxicity (caspase-3) Hek293 (AID 664); conditions: HEK293 caspase-3 activation, DMSO = 0%, 100 µM tamoxifen = 100%; at 92.2 µM (top of the series);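 further: cells exposed to compound for 16 h at 37 °C before readout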
Outline: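 Apoptosis readout: Caspase-Glo 3/7 signal in human HEK293 cells following 16-hour compound incubation. Responses scaled between DMSO baseline and 100 uM tamoxifen.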

[11] = Cellular Toxicity (caspase-3) N2a (AID 665);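 further: compound exposure lasted 16 h at 37 °C before readout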
Outline: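 Concentration-response qHTS: compound-induced caspase-3/7 luminescence in N2a cells (16 h, 37 °C), relative to DMSO and 10 uM staurosporine controls; AC50 obtained using the standard Hill equation.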

[12] = Cellular Toxicity (caspase-3) NIH 3T3 (AID 666); further: potency means the concentration at half of the fitted maximal effect;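 on caspase-3 activation: 0% = DMSO basal and 100% = 100 µM tamoxifen stimulation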
Outline: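 Activity: caspase-3/7 induction, NIH 3T3 cells, 16 hr treatment at 37°C, luminescent Caspase-Glo detection; AC50 via Hill equation.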

[13] = Cellular Toxicity (caspase-3) Renal Proximal Tubule (AID 667); conditions: Potency: caspase-3 activation;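 further: cells exposed to compound for 16 hours at 37 °C before detection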; further: potency means the concentration at half of the fitted maximal effect;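 on caspase-3 activation: 0% = DMSO basal and 100% = 10 µM staurosporine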
Outline: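 Primary rat proximal tubule cells, 1000/well, 5 h plating at 37 °C, then compound 16 h at 37 °C. Caspase-Glo 3/7 reagent, 1 h RT, luminescence. Normalized to DMSO (basal) and 10 uM staurosporine (100%); Hill-fit AC50.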

[14] = molecular target: Guanine nucleotide-binding protein G(i) subunit alpha-1 (Homo sapiens) (UniProt P63096); experiment: qHTS Assay for Inhibitors of RGS12 GoLoco Motif Activity (Green Fluorophore) (AID 879);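 further: 0% = labeled peptide with Gαi1 and full inhibition = labeled peptide alone without protein; negative values mean loss of peptide binding seen as reduced polarization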
Chain of Guanine nucleotide-binding protein G(i) subunit alpha-1 (Homo sapiens) (P63096 whole entry, looked up): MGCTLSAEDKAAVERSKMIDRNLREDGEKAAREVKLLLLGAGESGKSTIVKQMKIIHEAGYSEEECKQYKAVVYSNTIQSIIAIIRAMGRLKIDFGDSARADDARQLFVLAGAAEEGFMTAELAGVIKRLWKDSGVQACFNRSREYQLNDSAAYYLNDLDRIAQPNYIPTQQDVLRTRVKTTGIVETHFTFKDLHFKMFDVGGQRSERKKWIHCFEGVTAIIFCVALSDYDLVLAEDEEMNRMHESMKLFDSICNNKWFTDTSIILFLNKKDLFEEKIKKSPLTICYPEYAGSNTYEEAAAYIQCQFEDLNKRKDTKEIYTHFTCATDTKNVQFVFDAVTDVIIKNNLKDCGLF
Outline: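 A drop in FITC polarization marked displacement of the FITC-tagged RGS12 GoLoco peptide (10 nM) from Gαi1 (50 nM). Compounds were incubated 10 min at room temperature in Tris pH 7.5 buffer containing 150 mM NaCl, 0.1 mM GDP and 0.05% NP40; unlabeled peptide titration served as control.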

[15] = qHTS Assay for Identification of Small Molecule Agonists for Hypoxia Response Element Signaling Pathway (AID 914; active means well fitted activation curve with a large enough effect in the signal ratio, with a control signal flat, not every such curve was filed as active; the % refers to the signal ratio; further: % of control where 0% means no effect); conditions: ME-180 (cervical carcinoma) HRE-bla reporter, beta-lactamase ratio, CoCl2, 17 h; stronger effect = higher value
Outline: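 In Opti-MEM containing 0.5% dialyzed FBS and 10 mM HEPES, ME-180 HRE-bla cells received a compound titration and EC50 CoCl2. They were incubated 17 hours, then CCF4-loaded 2.5 hours at room temperature before ratio reading.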

[16] = molecular target: Cytochrome P450 3A4 (Homo sapiens) (UniProt P08684); experiment: qHTS Assay for Activators of Cytochrome P450 3A4 (AID 885); further: nearly all actives have a fitted effect of over 65% in size
Outline: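 Human CYP3A4 dealkylates Luciferin-PPXE to luciferin, which luciferase detection converts to light. Substrate was at its KM (25uM), buffer 200mM KPO4, reaction 60 min at RT.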

[17] = qHTS Assay for Identification of Small Molecule Antagonists for NFkB Signaling Pathway (AID 895; active means well fitted inhibition curve with a large enough effect in the signal ratio, with a control signal flat, not every such curve was filed as active; the % refers to the signal ratio; further: potency means the concentration at half of the fitted maximal effect)
Outline: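 Beta-lactamase reporter read-out (460 and 530 nm emission ratio, 405 nm excitation, 2 hrs substrate loading RT) after 5 hr stimulation with 10 pM TNF alpha in compound-treated NFkB-bla ME-180 cells in low-serum medium.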

[18] = qHTS Assay for Identification of Small Molecule Agonists for Thrombopoietin (TPO) Signaling Pathway (AID 917); further: on the % scale 0 is the no-effect control and ±100 the full control effect
Outline: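 First, Ba/F3 cells with human TPO receptor were held overnight without IL-3. Next, compounds and TPO (26 pM final) were added. After 24 hrs at 37 C, luciferase detection reagent was added and luminescence measured following 10 min at room temperature.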

[19] = molecular target: Cytochrome P450 2D6 (Homo sapiens) (UniProt P10635); experiment: qHTS Assay for Inhibitors and Substrates of Cytochrome P450 2D6 (AID 891); further: nearly all actives have a fitted effect of over 60% in size; further: potency means the concentration at half of the fitted maximal effect
Chain of Cytochrome P450 2D6 (Homo sapiens) (P10635 whole entry, looked up): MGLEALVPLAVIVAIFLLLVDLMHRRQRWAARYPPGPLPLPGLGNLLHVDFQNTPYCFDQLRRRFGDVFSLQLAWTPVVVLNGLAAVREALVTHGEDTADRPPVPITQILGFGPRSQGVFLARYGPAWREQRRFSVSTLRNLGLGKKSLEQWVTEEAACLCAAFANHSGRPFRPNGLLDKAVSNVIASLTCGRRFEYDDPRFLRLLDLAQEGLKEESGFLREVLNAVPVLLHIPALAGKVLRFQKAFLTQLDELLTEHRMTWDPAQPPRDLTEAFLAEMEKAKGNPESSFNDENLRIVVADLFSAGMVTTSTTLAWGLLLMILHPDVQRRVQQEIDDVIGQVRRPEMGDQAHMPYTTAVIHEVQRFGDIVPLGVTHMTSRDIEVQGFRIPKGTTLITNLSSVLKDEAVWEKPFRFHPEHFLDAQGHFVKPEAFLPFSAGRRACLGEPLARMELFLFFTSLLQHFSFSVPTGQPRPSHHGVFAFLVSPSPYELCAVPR
Outline: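 Luminescent read-out of luciferin formed by 5 nM human CYP2D6 demethylating 30 uM Luciferin-ME EGE (Km level) over 60 min at room temperature after NADPH regeneration addition. Data normalized to full inhibition by 1.43 uM quinidine.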

[20] = molecular target: Cytochrome P450 2C19 (Homo sapiens) (UniProt P33261); experiment: qHTS Assay for Inhibitors and Substrates of Cytochrome P450 2C19 (AID 899); further: on the % scale 0 is the no-effect control and ±100 the full control effect; nearly all actives have a fitted effect of over 60% in size
Chain of Cytochrome P450 2C19 (Homo sapiens) (P33261 whole entry, looked up): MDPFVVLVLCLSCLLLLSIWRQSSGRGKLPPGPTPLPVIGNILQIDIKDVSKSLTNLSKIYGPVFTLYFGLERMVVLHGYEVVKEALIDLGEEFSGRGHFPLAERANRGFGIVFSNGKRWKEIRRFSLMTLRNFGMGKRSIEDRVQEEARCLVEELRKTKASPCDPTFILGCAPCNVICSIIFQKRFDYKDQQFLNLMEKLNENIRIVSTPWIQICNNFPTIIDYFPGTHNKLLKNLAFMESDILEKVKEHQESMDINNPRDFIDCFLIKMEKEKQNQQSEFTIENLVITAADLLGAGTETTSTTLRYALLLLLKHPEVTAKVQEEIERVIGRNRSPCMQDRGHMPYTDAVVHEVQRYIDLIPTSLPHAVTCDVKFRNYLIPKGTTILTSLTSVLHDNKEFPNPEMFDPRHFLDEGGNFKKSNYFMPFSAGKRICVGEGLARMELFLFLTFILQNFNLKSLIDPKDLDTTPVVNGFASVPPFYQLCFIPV
Outline: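 Luminescence readout of luciferin formed from 10uM Luciferin-H EGE (KM level) by 5 nM CYP2C19 in 50mM KPO4. 60 min NADPH-driven reaction at 37C after 10 min compound preincubation; data scaled to 57uM ketoconazole inhibition.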

Nc1nc(N)c2nc(CNc3ccc(C(=O)NC(CCC(=O)O)C(=O)O)cc3)cnc2n1 (stereo unspecified)
inactive: outcome [1] | Potency [2]

CCn1cc(C(=O)O)c(=O)c2cc(F)c(N3CCNCC3)nc21
inactive: outcome [3] | outcome [1] | Potency [2]

Cc1ncc([N+](=O)[O-])n1CCO
inactive: Potency [4] | Potency [5] | Potency [6] | Potency [7] | Potency [8] | caspase-3 activation [9] 0.0502% | caspase-3 activation [10] -0.402% | outcome [11] | Potency [12] | Potency [13] | outcome [1] | Potency [2]

CC[C@H](C)C(=O)O[C@H]1C[C@@H](C)C=C2C=C[C@H](C)[C@H](CC[C@@H]3C[C@@H](O)CC(=O)O3)[C@H]21
inactive: Potency [4] | Potency [5] | Potency [6] | Potency [7] | Potency [8] | caspase-3 activation [9] 1.47% | caspase-3 activation [10] -1.73% | outcome [11] | Potency [12]

CC(C)(C)NC(=O)[C@H]1CC[C@H]2[C@@H]3CC[C@H]4NC(=O)C=C[C@]4(C)[C@H]3CC[C@]12C
inactive: outcome [14]

Cc1noc(NS(=O)(=O)c2ccc(N)cc2)c1C
inactive: Potency [4] | Potency [5] | Potency [6] | Potency [7] | Potency [8] | caspase-3 activation [9] 0.00688% | caspase-3 activation [10] -1.11% | outcome [11] | Potency [12] | Potency [13] | outcome [3] | outcome [1] | Potency [2] | activation [15] -20.7% and -0.198%

CC(=O)[C@H]1CC[C@H]2[C@@H]3CCC4=CC(=O)CC[C@]4(C)[C@H]3CC[C@]12C
active: caspase-3 activation [10] 154%
inactive: Potency [4] | Potency [5] | Potency [6] | Potency [7] | Potency [8] | caspase-3 activation [9] 12.7% and 23% | outcome [11] | Potency [12] | Potency [13] | outcome [14] | outcome [1]

OCc1ccc(-c2nn(Cc3ccccc3)c3ccccc23)o1
inactive: outcome [14] | outcome [16] | outcome [18]
active: Potency [17] 8.91 µM

O=C(N[C@H](CO)[C@H](O)c1ccc([N+](=O)[O-])cc1)C(Cl)Cl
inactive: Potency [4] | Potency [5] | Potency [6] | Potency [7] | Potency [8] | caspase-3 activation [9] 0.675% | caspase-3 activation [10] 1.63% | outcome [11] | Potency [12] | Potency [13]

COc1ccc2cc3[n+](cc2c1OC)CCc1cc2c(cc1-3)OCO2
inactive: Potency [4] | Potency [5] | Potency [6] | Potency [7] | Potency [8] | caspase-3 activation [9] 0.864% | caspase-3 activation [10] 4.12% | outcome [11] | Potency [12] | Potency [13] | outcome [16] | Potency [2]
active: Potency [19] 2.51 µM

N=C(N)c1ccc(OCCCCCOc2ccc(C(=N)N)cc2)cc1
inactive: Potency [4] | Potency [5] | Potency [6] | Potency [7] | Potency [8] | caspase-3 activation [9] 1.46% | caspase-3 activation [10] 3% | outcome [11] | Potency [12] | Potency [13] | Potency [2] | activation [15] 3.68%

CCc1c2c(nc3ccc(OC(=O)N4CCC(N5CCCCC5)CC4)cc13)-c1cc3c(c(=O)n1C2)COC(=O)[C@]3(O)CC
inactive: outcome [1]

COc1cc2ncnc(Nc3cccc(Cl)c3)c2cc1OC
active: Potency [17] 15.8 µM
inactive: outcome [14] | outcome [18]

NC(=O)c1cccc(N)c1
inactive: outcome [14] | outcome [3] | Potency [19] | Potency [17] | Potency [20] | outcome [18]

Cc1cc(NS(=O)(=O)c2ccc(N)cc2)no1
inactive: Potency [4] | Potency [5] | Potency [6] | Potency [7] | Potency [8] | caspase-3 activation [9] 0.0786% | caspase-3 activation [10] 1.7% | outcome [11] | Potency [12] | Potency [13] | Potency [2]

O=C(O)c1cc(=O)[nH]c(=O)[nH]1
inactive: Potency [4] | Potency [5] | Potency [6] | Potency [7] | Potency [8] | caspase-3 activation [9] 0.389% | caspase-3 activation [10] -0.467% | outcome [11] | Potency [12] | Potency [13] | outcome [1]

COc1ccc(C(=O)CC(=O)c2ccc(C(C)(C)C)cc2)cc1
inactive: outcome [1] | Potency [2]

CN(C)c1ccc(C(=C2C=CC(=[N+](C)C)C=C2)c2ccc(N(C)C)cc2)cc1
inactive: outcome [16] | Potency [2]
active: Potency [4] 3.16 µM | Potency [5] 15.8 µM | Potency [6] 6.31 µM | Potency [7] 31.6 µM | Potency [8] 10 µM | caspase-3 activation [9] 85.6% | Potency [12] 31.6 µM | Potency [13] 31.6 µM

C[C@]12C=CC(=O)C=C1CC[C@@H]1[C@@H]2C(=O)C[C@@]2(C)[C@H]1CC[C@]2(O)C(=O)CO
inactive: Potency [4] | Potency [5] | Potency [6] | Potency [7] | Potency [8] | caspase-3 activation [9] 0.264% | caspase-3 activation [10] -0.65% | outcome [11] | Potency [12] | Potency [13]
